Screening data deposited in PubChem by National Center for Advancing Translational Sciences (NCATS).
Shown are actives, neighbours in structure and some others; about 4.7% of the full set was active somewhere.
D1 antag: Antagonist of Human D 1 Dopamine Receptor: qHTS. D(1A) dopamine receptor (Homo sapiens), P21728. HEK293 TREx D1 cells, calcium flux, dopamine EC80; hits give low values. activity change, negative = inhibition, % at 10 µM. actives 3.2% (n = 360,000). AID 504652, 2011; in the data active = activity change below about -30%; note: % is set by controls: 0 for no effect and ±100 for the full control effect
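Tetracycline-induced HEK293 T-REx cells with force-coupled D1 receptor were loaded with a no-wash calcium dye. Compound was added after a 10 s baseline and read kinetically for 180 s; EC80 dopamine was then added and calcium flux followed another 180 s.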
D1 agonist: Allosteric Agonists of the Human D1 Dopamine Receptor: qHTS | AID 504660, 2011 | D(1A) dopamine receptor (Homo sapiens), P21728 | actives 1% (n = 360,000) | HEK293 T-REx D1 cells, calcium flux, agonist mode | activation, % at 2 µM; in the data active = activation above about 30%; note: 0% is about no effect
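Agonism was scored from calcium flux recorded over 180 s (1 read/s) after pintool compound addition, following a 10-cycle baseline. Cells were inducible force-coupled HEK293 TREx D1, plated overnight at 30 C and loaded with no-wash calcium dye.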
TRHR enhancer-1: qHTS for Small Molecule Agonists and Allosteric Enhancers of Human TRH Receptor: Primary Screen for Enhancers | TRHR cells, fluo-8 calcium fluorescence, EC20 TRH enhancement | Thyrotropin-releasing hormone receptor (Homo sapiens), P34981 | enhancement, % at 2 µM | actives 0.66% (n = 360,000); in the data active = enhancement above about 30%; note: 0% is about no effect
Target sequence (P34981 whole entry, looked up): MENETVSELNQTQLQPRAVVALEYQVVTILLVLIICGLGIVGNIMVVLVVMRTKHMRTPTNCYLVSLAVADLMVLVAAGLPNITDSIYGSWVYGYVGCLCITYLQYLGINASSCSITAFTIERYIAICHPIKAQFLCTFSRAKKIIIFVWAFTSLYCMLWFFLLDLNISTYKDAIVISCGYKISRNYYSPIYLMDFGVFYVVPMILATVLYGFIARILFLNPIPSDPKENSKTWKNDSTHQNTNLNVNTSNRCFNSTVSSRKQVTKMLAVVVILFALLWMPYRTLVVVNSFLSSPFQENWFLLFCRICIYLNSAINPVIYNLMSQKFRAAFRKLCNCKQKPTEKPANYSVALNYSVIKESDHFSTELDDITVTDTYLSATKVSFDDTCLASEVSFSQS
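Enhancer read-out: after compound pinning and an initial kinetic agonist-mode read, an EC20 of TRH (10 nM final) was injected and fluo-8 calcium signal (Ex 480/Em 530) followed at 1 s/cycle for 100 cycles in TRHR-expressing cells.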
TRHR agonist-1: qHTS for Small Molecule Agonists and Allosteric Enhancers of Human TRH Receptor: Primary Screen for Agonists; Thyrotropin-releasing hormone receptor (Homo sapiens), P34981; TRHR cells, calcium flux fluo-8, FDSS agonist mode; activation, % at 2 µM; actives 0.18% (n = 360,000); AID 493084, 2011; in the data active = activation above about 30%; note: 0% is about no effect
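TRHR-expressing cells, plated overnight in medium with 10% serum, were loaded with fluo-8 calcium dye at room temperature. After a 10 s baseline, library compound was pin-added and calcium release was recorded kinetically (ex 480/em 530) as agonist response.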
D1 PAM: Potentiators of Human D1 Dopamine Receptor: qHTS | actives 0.036% (n = 360,000) | D(1A) dopamine receptor (Homo sapiens), P21728 | HEK293 TREx D1 cells, calcium flux, dopamine EC20 potentiation | potentiation, % at 10 µM; in the data active = potentiation above about 30%; note: 0% is about no effect
TRHR enhancer-2: qHTS for Small Molecule Agonists and Allosteric Enhancers of Human TRH Receptor: Confirmation Screen for Enhancers; TRH receptor cell assay, enhancer confirmation qHTS; shares compounds with TRHR enhancer-1; activity change, negative = inhibition, % at 46.1 µM; 970 tested, under 10 active;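 note: compound effect scored on response to added TRH at EC20 of 10 nM; 0% is about no effect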
TRHR agonist-2: qHTS for Small Molecule Agonists and Allosteric Enhancers of Human TRH Receptor: Confirmation Screen for Agonists. shares compounds with TRHR enhancer-1. TRHR-expressing cells, agonist activation read-out. Potency, µM (titrated, usually from 46.1 µM), for the others: top-dose activation, hits mostly activators. AID 493078, 2011. actives 8% (n = 970); note: potency is the fitted concentration of half-maximal effect; 0% is about no effect; nearly all actives have a fitted effect of over 75% in size
Starred values were filed as active, the others as inactive; ? = inconclusive; nt = no result shown. Unless noted, calls come from the whole dose curve; as a rule, active = well fitted curve in the direction sought with a large enough effect; inconclusive = small, poorly fitted or top-dose-only effect, or another doubt; inactive = no such curve, though single readings can be large; an effect the other way counts as inactive or inconclusive.

SMILES	D1 antag	D1 agonist	TRHR enhancer-1	TRHR agonist-1	D1 PAM	TRHR enhancer-2	TRHR agonist-2
O=C(Nc1ccc(Cl)cc1Cl)c1ccc2c(=O)n3c(nc2c1)CCC3	1	2	-5	26	-7	2	?
CCc1ccccc1NC(=O)Cn1c(=O)nc(-c2ccccc2)c2ccccc21	-1	0	2	-1	0	nt	nt
CC(=O)Nc1ccc(Nc2nnc(-c3ccc(C)c(S(=O)(=O)NCCO)c3)c3ccccc23)cc1	2	2	3	0	-4	nt	nt
Cc1ccc(Cl)cc1N1CCN(c2nc3ccccc3c3nc(-c4cccnc4)nn23)CC1	16	4	-1	0	-2	nt	nt
Oc1[nH]c2ccccc2c1N=Nc1ccc(F)cc1	-9	29	7	6	-6	nt	nt
Cc1ccc2cc(NC(=O)c3ccccc3C)ccc2n1	20	2	50*	0	6	2	1%
CCOC(=O)C(CC)Sc1ncnc2sc3c(c12)CCCC3 (stereo not drawn)	-9	4	-7	0	-2	nt	nt
O=C(c1c2c(nc3ccccc13)C(=O)N(C1CCCCC1)C2)N1CCN(c2ccc(F)cc2)CC1	17	2	-1	-1	-1	nt	nt
CNC(=O)c1cccc(-n2c(C)nc3cccnc32)c1C	3	0	-2	1	0	nt	nt
O=S(=O)(Nc1cccc2cccnc12)c1cccs1	6	-1	-4	0	-7	nt	nt
CCC(Cc1ccccc1)NC(=O)Cn1ncc2c3ccccc3n(Cc3ccccc3)c2c1=O (stereo not drawn)	-19	9	2	0	-4	nt	nt
Cc1cccc(C)c1OCC(=O)N1CCC(c2nc3ccccc3o2)CC1	-5	2	2	0	1	nt	nt
Cc1ccc(-c2c3c(=O)n(C)c(=O)n(C)c3c3cnc4ccccc4n23)cc1	4	1	59*	0	7	-1	2%
O=C(NCc1cccs1)c1cccnc1C(=O)O	-8	2	7	51*	0	-2	-1%
CCOc1ccc(/C=C/C(=O)Nc2ccc(C(N)=O)cc2)cc1OC	-3	5	3	1	-7	nt	nt
CCOC(=O)/C(C#N)=C/c1cccc(F)c1	2	1	9	43*	-3	3	7%
COc1ccc(Cc2nc3c4cnn(-c5cccc(F)c5)c4ncn3n2)cc1	-2	-1	7	0	3	nt	nt
N#Cc1c(N)n(CCNC(=O)c2ccccc2)c2nc3ccccc3nc12	-2	5	4	28	1	-6	-1%
NC(=O)CN1CCOCCOCCN(CC(N)=O)CCOCCOCC1	1	0	55*	-1	-4	?	-1%
CCCCNC(=O)c1cc(-c2ccc(F)cc2)on1	-5	1	41*	0	-3	-2	6%
CCc1ccc(CN(C)CC(O)COc2cccc3ccccc23)cc1 (stereo not drawn)	10	-1	42*	0	0	?	1%
COc1ccc(OC)c(-c2cc(C(=O)Nc3cnn(Cc4ccc(Cl)cc4Cl)c3)no2)c1	1	6	3	1	-1	nt	nt
Cc1ccc(N2C(=O)c3ccc(C(=O)Nc4cccnc4)cc3C2=O)c(C)c1	0	0	9	0	-3	nt	nt
